The supplement of paper PMC3334620
The full ranking holds about 33,000 sequences; the median of “E-score (-0.5 to 0.5)” is about -0.013, and the highest 2% start at about 0.3. Only a selection was taken, and the highest values are over-represented in it overall.

target: T1, Msn1 (UniProt P22148); assay: PBM E-score (8-mer binding enrichment) (E-score (-0.5 to 0.5)); higher = stronger / more preferred TF binding; conditions: protein concentration: 200 nM; construct: GST-full length
T1 sequence: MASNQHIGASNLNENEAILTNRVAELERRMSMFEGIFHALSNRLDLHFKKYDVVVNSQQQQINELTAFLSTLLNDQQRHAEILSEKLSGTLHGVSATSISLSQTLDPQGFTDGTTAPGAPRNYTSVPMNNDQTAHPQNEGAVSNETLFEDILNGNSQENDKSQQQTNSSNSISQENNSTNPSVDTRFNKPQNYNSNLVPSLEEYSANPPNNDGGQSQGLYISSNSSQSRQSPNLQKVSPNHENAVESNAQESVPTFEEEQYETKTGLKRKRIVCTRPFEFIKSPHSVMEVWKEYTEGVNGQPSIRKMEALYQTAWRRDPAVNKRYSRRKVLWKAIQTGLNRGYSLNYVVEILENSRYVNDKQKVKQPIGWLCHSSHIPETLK
Method: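 Universal 'all 10-mer' protein binding microarrays (Agilent AMADID 015681) probed with GST-tagged S. cerevisiae TFs (full-length or DBD) made by in vitro transcription/translation (PURExpress), about 100-200 nM. Bound TF was detected with fluorescent anti-GST. Each ungapped 8-mer (which stands for itself and its reverse complement) is scored by the PBM enrichment score (E-score), a modified Wilcoxon-Mann-Whitney statistic from -0.5 to +0.5, computed with the Universal PBM Analysis Suite. Scale: above 0.35 generally sequence-specific binding.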

Sequence	PBM E-score
ACTCCCTC	-0.312
AATATTAA	0.318
AAATGTAT	0.28
AGAGGACA	0.353
AATTTCCT	0.0244
GTGAGAAA	0.124
ATTCGGCC	0.0205
CAGTTTAC	-0.0477
CTGAGACC	-0.18
ATGTCACC	0.303
AGGACCAG	-0.141
AAACATTG	-0.00791
TTGGACAA	0.47
GTCTCAAC	0.136
GTCGATGA	-0.0803
AATGACAT	0.42
ACTGGACA	0.374
GCGTCCTA	0.168
ACGCTGGG	-0.406
GACGGACC	-0.0404
GAGTCATC	-0.114
CCATTAAC	0.139
CACCTTCG	-0.0896
AAACGCCT	-0.0244
CTTGGACA	0.44

Sequence	PBM E-score
TACATGTA	0.247
AATACTCT	0.0619
CCTAGACA	0.0613
CACACATA	0.0356
GTTGTTAA	0.334
CCAATGTC	0.328
CGACTTCA	0.0948
ATTGTCAA	0.12
ACTTGGCT	-0.176
GGGACCAC	-0.255
CAAAAGTC	0.282
TAATGACA	0.307
ACTATGAA	0.112
AACCCGTT	-0.0539
GTGTCGTA	0.228
GAAAGACA	0.227
ATCCGGAA	0.215
CAATGTGG	0.111
AGTAGGCA	-0.07
CAGATGTA	-0.0817
GATGTATA	-0.11
AGGACGAT	-0.0393
GCATCCAA	-0.225
CGGACCGA	0.165
GAGGGACA	0.447

Sequence	PBM E-score
CGGGGACC	-0.1
AATAATAA	0.132
TACACTGA	0.0723
ACAAAGTC	0.236
CTGTCCAC	0.184
ACGGACTC	0.00234
AGCTCCAT	-0.251
AGAAATGG	-0.076
ACATGTCG	0.311
ATTGTCGC	0.344
AACGAGCT	-0.0712
ATGTGTCG	0.194
AACGTCAG	-0.248
AGATTTTG	0.0738
CCGTGAGG	-0.283
CCCGGACC	-0.11
CACCGGTA	0.0943
AATATTGC	0.218
AGGACCAC	-0.124
ATATCACG	-0.0452
ACGGACAA	0.474
AGAGGACC	-0.208
CCTTGTCA	0.0263
TAATGTAA	0.114
ATTGTCTC	0.378

Sequence	PBM E-score
ACCTCAGA	-0.147
CCTCGAAG	0.0737
ATGGTGGG	-0.316
TCAGTTCA	-0.039
CGTTTCAG	0.176
AGTTTGTG	-0.0605
TCGGGAGA	0.014
ATTTCCCG	0.188
CAGCGAAG	-0.193
ACTAGCTG	0.0299
GCTTCCAA	-0.0663
ATTGTCCA	0.466
GACAATCA	0.217
CGGCTTAC	0.051
TCAAGACA	0.247
CTGCGATA	0.0274
CCAGGTGC	-0.205
GACATCTA	0.404
TAGTTGCA	0.0158
GCGGAGCC	-0.139
AGACAACC	0.208
ATTAGAGA	0.00489
CAGACAGA	0.0672
CTTGTTCA	-0.0388
GCCTACCA	-0.174

Sequence	PBM E-score
GAAAAGTA	0.167
GCGGGGCA	-0.147
CATATTAG	0.193
ACATACTC	0.0584
AGACAATC	0.359
GGCGAGGA	-0.0575
GCTCAAGA	-0.102
ACAAAAAT	0.372
AGCGCATA	0.034
CCCCATAG	-0.15
CGTACAAA	0.356
CGTGTTAA	-0.00332
CAATGTCG	0.323
AGACAAAC	0.446
ACAGTACA	0.189
GAGATCAC	-0.035
AAGGACCA	-0.0926
ATTAGTCC	0.349
ACATGTGC	0.0743
CGGGGTAC	-0.216
GATTGGAC	0.109
CTATTGTC	0.288
AAAAAGAA	0.036
CGGACTGA	0.0816
AACTGCCC	-0.105

Sequence	PBM E-score
AACACATG	0.07
ACATTTTG	0.34
AGGACTTA	0.36
GTGACAAC	0.139
ATATTTTG	0.176
AATCTTCA	0.211
CCCTTCGG	-0.0863
ACAGACCG	-0.128
TTAGATAA	0.0312
CCCCAGCC	-0.271
GTACGAAC	0.311
ATGGAGCG	-0.0801
GGCGACAA	0.069
AAGTCACA	0.127
AGTCATAA	0.0855
AGTTTGTC	0.446
CCTCTCGA	-0.12
GACATAAA	0.44
ATGTCTAG	0.373
ATGCTACC	-0.126
CCCTCGAG	-0.11
CAACCAGC	-0.114
AATTCATC	-0.22
ACTTGCCT	-0.136
CCTGCTAC	0.017

Sequence	PBM E-score
TCAACGGA	-0.0103
GTGGGAGA	-0.317
AAAAATGG	0.311
CTGGGACA	0.444
CCTGTCTC	-0.0622
CTTCCAGA	-0.0473
GTGAGACA	0.315
CGACATCA	0.125
AAAAGTAT	0.17
ACTGTCGC	-0.134
ATTGGACG	0.211
CCGCCAGG	-0.117
ACGTGTCC	0.455
CGCGGACG	0.181
GTCCGAGA	0.326
CCACACGA	0.00165
AGATGTAA	0.102
AATGACAA	0.29
CTTGTCGC	0.166
CAGTTGTC	0.32
ATTGGTAA	0.00511
GGAAAGAC	-0.0443
